Measured values reported in PubChem BioAssay (EPA / NIEHS).
Inconclusive results are not listed. Active and inactive are the calls of the source. The calls were made as follows: active = hit-call score of the fitted dose curve at least 0.9, where 1 is the maximum; inconclusive = response in the unintended direction; inactive = score below 0.9.

Columns and labels:
[1] = TOX21_p53_BLA_p2_viability: Viability Assessment in the Tox21 HCT-116 p53 Agonism Beta-lactamase Assay, Phase 2 (AID 2283591);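 also: compound exposure lasted 16 h at 37 °C; actives lower the ATP signal meaning cytotoxicity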
In short: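 HCT116 p53-bla cells, 4000/well, dosed after 5 h plating (217-fold dilution of DMSO stocks) and incubated 16 h at 37C. Viability taken as cellular ATP by CellTiter-Glo luminescence after 30 min RT; signal loss marks cytotoxicity.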

[2] = biological target: Cellular tumor antigen p53 (Homo sapiens) (UniProt P04637); experiment: TOX21_p53_BLA_p2_ratio: Tox21 HCT-116 p53 Agonism Beta-lactamase Assay, Ratio, Phase 2 (AID 2283592)
In short: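 HCT116 p53-bla; 4000 cells/well; 5 h pre-incubation; cpd in DMSO, 217-fold dilution; 16 h 37C/5% CO2; CCF4-AM 2 h RT; Ex 405, Em 460/530 ratio; DMSO = baseline; positive fitting direction.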

[3] = biological target: Cellular tumor antigen p53 (Homo sapiens) (UniProt P04637); experiment: TOX21_p53_BLA_p3_ratio: Tox21 HCT-116 p53 Agonism Beta-lactamase Assay, Ratio, Phase 3 (AID 2283596)
In short: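 HCT116 p53-bla cells (4000/well) given compound in DMSO (217-fold dilution) after 5 h, incubated 16 h at 37C. CCF4-AM substrate 2 h at room temperature; 460/530 nm emission ratio, gain fitted against DMSO.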

[4] = TOX21_p53_BLA_p4_viability: Viability Assessment in the Tox21 HCT-116 p53 Agonism Beta-lactamase Assay, Phase 4 (AID 2283597);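 also: hits lower the luminescence signal meaning cytotoxicity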
In short: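 Cells plated, 5 h pre-incubation; DMSO compounds pinned (217-fold dilution); 16 h, 37C/5% CO2; CCF4-AM 2 h RT; CellTiter-Glo 30 min RT; luminescence read.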

[5] = biological target: Cellular tumor antigen p53 (Homo sapiens) (UniProt P04637); experiment: TOX21_p53_BLA_p5_ratio: Tox21 HCT-116 p53 Agonism Beta-lactamase Assay, Ratio, Phase 5 (AID 2283599)
In short: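 HCT-116 p53-bla cells (4000/well) plated 5 h, dosed with compound (217-fold DMSO dilution) for 16 h at 37 C; CCF4-AM substrate 2 h at room temperature. Activity is the 460/530 nm emission ratio (405 nm excitation), fitted in gain-of-signal direction versus DMSO.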

[6] = TOX21_p53_BLA_p5_viability: Viability Assessment in the Tox21 HCT-116 p53 Agonism Beta-lactamase Assay, Phase 5 (AID 2283600)
In short: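 4000 cells/well; 5 h pre-incubation; DMSO compounds pin-transferred, 217-fold dilution; 16 h, 37C/5% CO2; CCF4-AM 2 h RT; CellTiter-Glo 30 min RT; luminescence.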

[7] = biological target: Cellular tumor antigen p53 (Homo sapiens) (UniProt P04637); experiment: TOX21_p53_BLA_p4_ratio: Tox21 HCT-116 p53 Agonism Beta-lactamase Assay, Ratio, Phase 4 (AID 2283601)
In short: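 HCT-116 p53 beta-lactamase reporter cells (4000/well) preincubated 5 h, then compound (217-fold dilution of DMSO stock) for 16 h at 37C. CCF4-AM substrate added 2 h at room temperature; 460/530 nm emission ratio fitted upward versus DMSO.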

[8] = TOX21_p53_BLA_p3_viability: Viability Assessment in the Tox21 HCT-116 p53 Agonism Beta-lactamase Assay, Phase 3 (AID 2283593);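 also: cells exposed to compound for 16 h before reading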
In short: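 HCT116 cells, 4000/well, dosed 5 h after plating by pin transfer (217-fold dilution from DMSO stock) and incubated 16 h at 37C, 5% CO2. Viability read as ATP luminescence with CellTiter-Glo after 30 min at room temperature.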

Measured: outcome

Cellular tumor antigen p53 (Homo sapiens), sequence (P04637 whole entry, looked up): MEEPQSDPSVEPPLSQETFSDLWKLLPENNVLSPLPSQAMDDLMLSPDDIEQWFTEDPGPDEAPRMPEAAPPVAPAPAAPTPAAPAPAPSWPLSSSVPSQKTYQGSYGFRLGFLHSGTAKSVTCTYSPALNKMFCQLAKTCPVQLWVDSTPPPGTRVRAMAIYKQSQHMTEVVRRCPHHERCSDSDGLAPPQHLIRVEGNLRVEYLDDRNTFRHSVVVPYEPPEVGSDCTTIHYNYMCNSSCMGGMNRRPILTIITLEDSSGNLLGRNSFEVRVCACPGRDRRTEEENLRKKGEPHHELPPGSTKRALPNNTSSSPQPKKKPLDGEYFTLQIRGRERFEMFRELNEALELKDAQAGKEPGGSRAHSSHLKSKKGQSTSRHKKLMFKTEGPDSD

O=P(O)(O)C(Cl)(Cl)P(=O)(O)O
not listed: [8]
inactive: all other assays above

CN1CCC(O)(c2ccc(F)cc2)C(C(=O)c2ccc(F)cc2)C1 (stereo unspecified)
inactive: [1] | [2] | [8] | [5]
